Reference: PubChem BioAssay (NCATS)
Where “and” joins values, the source holds several entries; their conditions need not be identical. Equal entries are not always repeated. Inconclusive results are not listed. Calls of active or inactive are those of the source. Unless noted, the call rests on the fitted dose curve; in most records, active means well fitted curve in the direction sought with a large enough effect; inconclusive means small, poorly fitted or top-dose-only effect, or another doubt; inactive means no such curve, though single readings can be large; an effect the other way counts as inactive or inconclusive.

Legend:
[1] = qHTS profiling of the MIPE4 collection as inhibitors of Plasmodium falciparum (3D7) proliferation (AID 743344; call rule not given here;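 further: scaled between DMSO vehicle wells and 0.29 µM artemisinin as full inhibition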); conditions: P. falciparum 3D7 in erythrocytes, SYBR Green DNA fluorescence, 72 h; at 28.5 µM unless noted
Summary of the method: (§1)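 Parasite DNA was quantified by SYBR Green I fluorescence (ex 485, em 535 nm) after overnight lysis in saponin/Triton buffer at room temperature. Cultures at 0.3% parasitemia and 2.5% hematocrit were first exposed to compound for 72 h at 37 C; signals were normalised to artemisinin (0.29 uM) and vehicle wells.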

[2] = qHTS profiling of the MIPE4 collection as inhibitors of Plasmodium falciparum (DD2) proliferation (AID 743345; call rule not given here); conditions: P. falciparum Dd2 in erythrocytes, SYBR Green DNA, 72 h; at 28.5 µM unless noted
Summary of the method: as §1

[3] = qHTS profiling of the MIPE4 collection as inhibitors of Plasmodium falciparum (DD2) proliferation (Rep 2) (AID 743346; call rule not given here); conditions: P. falciparum Dd2 in erythrocytes, SYBR Green DNA, 72 h; at 28.5 µM unless noted
Summary of the method: as §1

[4] = qHTS profiling of the MIPE4 collection as inhibitors of Plasmodium falciparum (HB3) proliferation (AID 743347; call rule not given here;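 further: plate controls were DMSO vehicle wells for no effect and artemisinin wells for full effect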); conditions: P. falciparum HB3 in erythrocytes, SYBR Green DNA, 72 h; at 28.5 µM unless noted
Summary of the method: as §1

[5] = High-throughput drug toxicity screening in the BPDCN cell line Gen2.2 (AID 1224824; call rule not given here;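 further: cells exposed to compounds for 48 h before reading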); conditions: Gen2.2 BPDCN cells; at 45.8 µM (top of the series) unless noted
Summary of the method: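 CellTiter-Glo luminescence read after 48 h compound exposure at 37 C defines viability; percent activity set with DMSO as 100% and bortezomib (9.2 uM final) as 0%. 500 exponentially growing cells per well, RPMI plus 10% FBS.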

[6] = High-throughput drug toxicity screening in the BPDCN cell line Cal-1 (AID 1224825; call rule not given here); conditions: Cal-1 BPDCN cell viability, qHTS; at 45.8 µM (top of the series) unless noted
Summary of the method: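 CellTiter-Glo luminescence after 48 h compound exposure; percent activity scaled with DMSO as 100% and bortezomib (9.2 uM final) as 0%. Cal-1 cells seeded at 500/well in RPMI, 10% FBS, no phenol red.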

[7] = qHTS assay for measurement of the activity of small molecule inhibitors on Zika virus induced Caspase-3 activity in human iPSC derived neural progenitor cells (hNPCs) (AID 1224857); further: % of control where 0% means no effect; nearly all actives have a fitted effect of over 65% in size
Summary of the method: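 After overnight (16–20 h) culture at 350 cells/well, hNPCs get compound, then ZIKV 2 FFU/cell one hour later. Six hours on, Caspase-Glo 3/7 is added and luminescence measured.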

[8] = qHTS assay for measurement of the activity of small molecule inhibitors on Zika virus induced Caspase-3 activity in human astrocytoma cells (AID 1224859);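 further: plate controls were ZIKV-infected untreated cells for no effect and uninfected cells for full effect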
Summary of the method: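 Inhibition of Zika-induced caspase-3/7 activity: SNB-19 cells, 1 h compound pretreatment, ZIKV 2 FFU/cell for 6 h at 37 C, Caspase-Glo luminescence read-out.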

[9] = qHTS Screen of the MIPE 4.0 Collection Against Ewings Sarcoma (RDES) (AID 1259252); further: nearly all actives have a fitted effect of over 35% in size; further: potency means the concentration at half of the fitted maximal effect
Summary of the method: (§2)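 Log-phase cells in RPMI with 5% FBS attached for 4 h, then received compounds as a titration for 48 h at 37C, 5% CO2. Viability was read by CellTiter-Glo luminescence and normalized to DMSO and no-cell wells.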

[10] = qHTS Screen of the MIPE 4.0 Collection Against Ewings Sarcoma (TC71) (AID 1259253); further: nearly all actives have a fitted effect of over 40% in size; further: potency means the concentration at half of the fitted maximal effect
Summary of the method: as §2

[11] = qHTS Screen of the MIPE 4.0 Collection Against Ewings Sarcoma (EW8) (AID 1259255); further: nearly all actives have a fitted effect of over 35% in size; further: potency means the concentration at half of the fitted maximal effect;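 on viability: 100% = DMSO-treated cells and 0% = medium-only wells without cells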
Summary of the method: as §2

[12] = qHTS Screen of the MIPE 4.0 Collection Against Ewings Sarcoma (TC32) (AID 1259256); further: nearly all actives have a fitted effect of over 45% in size; further: potency means the concentration at half of the fitted maximal effect
Summary of the method: as §2

[13] = P-glycoprotein substrates identified in KB-8-5-11 adenocarcinoma cell line, qHTS therapeutic library screen (AID 1346987); further: nearly all actives have a fitted effect of over 65% in size; further: potency means the concentration at half of the fitted maximal effect
Summary of the method: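 In this qHTS, P-gp-rich KB-8-5-11 cells received library compounds across a concentration range. Viability was quantified by luminescence after 72 h at 37 degree C.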

Row | SMILES | parasite growth, % of DMSO control [1] | parasite growth remaining, % of DMSO control (lower = more inhibition) [2] | parasite growth, % of control (lower = inhibition) [3] | growth, % of control [4] | cell viability, % of control (lower = more cytotoxic) [5] | viability (% of control) [6] | Potency [7] | Potency [8] | Potency [9] | Potency [10] | Potency [11] | Potency [12] | Potency [13]
1 | CC(=O)OCC(=O)[C@@]12N=C(C)O[C@H]1C[C@H]1[C@@H]3CCC4=CC(=O)C=C[C@]4(C)[C@@H]3[C@@H](O)C[C@@]12C | 89.5% | 90% | 68.3% | 84% | 94.7% | 57.7% | inactive | inactive | inactive | inactive | inactive | inactive | inactive
2 | COc1cc2c(cc1O)CCC1C2CC[C@@]2(C)C1CC[C@@H]2O (some centres undefined) | 79.6% | 94.6% | 67% | 59.7% | 95.2% | 10.9% | inactive | inactive | 7.43 µM (active) | 2.64 µM (active) | 3.32 µM (active) | 2.64 µM (active) | 1.32 µM (active)
3 | c1ccc(CNc2nc(NCc3ccccc3)c3ccccc3n2)cc1 | 5.75% | 7.99% | 10.1% | 8.52% | 6.1% | 2.67% | inactive | inactive | 20.9 µM (active) | 26.4 µM (active) | 20.9 µM (active) | 23.5 µM (active) | 20.9 µM (active)
4 | CC(=O)SCC(Cc1ccccc1)C(=O)NCC(=O)OCc1ccccc1 (centres undefined) | 43.2% | 97.5% | 60.4% | 65.1% | 5.18% | 4.75% | inactive | inactive | 0.59 µM (active) | 0.833 µM (active) | 1.05 µM (active) | 0.743 µM (active) | inactive
5 | C#C[C@]1(O)CC[C@@H]2[C@@H]3CCC4=CC(=O)CC[C@@H]4[C@H]3CC[C@@]21CC | 28% | 79.2% | 51.5% | 61.1% | 146% | 114% | inactive | inactive | inactive | inactive | inactive | inactive | inactive
6 | CN(C)CCN1C(=O)c2cccc3cc(N)cc(c23)C1=O | 18.3% | 12.6% | 10.8% | 9.26% | 5.29% | 4.08% | inactive | inactive | 16.6 µM (active) | 14.8 µM (active) | 1.66 µM (active) | inactive | 14.8 µM (active)
7 | O=[N+]([O-])c1cn2c(n1)OC[C@@H](OCc1ccc(OC(F)(F)F)cc1)C2 | 94.2% and 79.4% |  | 155% and 70.1% | 98.1% and 86.3% | 110% | 105% | inactive | inactive | 3.32 µM (active) | 3.72 µM (active) | 9.35 µM (active) | 8.33 µM (active) | inactive
8 | COc1ccc(C(C)=O)c(O)c1 | 86.4% |  |  | 95.8% | 146% | 35.9% | inactive | inactive | inactive | inactive | inactive | inactive | inactive
9 | CN(C)CC[C@H](c1ccc(Cl)cc1)c1ccccn1 | 94.7% |  | 36.2% | 95.2% | 120% | 98.4% | inactive | inactive | inactive | inactive | inactive | inactive | inactive
10 | O=C1CSC(=O)N1C(CCc1ccncc1)COc1ccc(-c2cccc([N+](=O)[O-])c2)cc1 (centres undefined) | 17.8% |  |  | 4.69% | 188% | 33% | inactive | inactive | 2.96 µM (active) | 4.69 µM (active) | 13.2 µM (active) | 6.62 µM (active) | inactive
11 | CCCCCCCCCCCC(CC1OC(=O)C1CCCCCC)OC(=O)C(CC(C)C)NC=O (centres undefined) | 7.26% | 13.8% |  | 3.37% | 82.8% | 89.4% | inactive | inactive | inactive | inactive | inactive | inactive | inactive
12 | Cc1cncc2cccc(S(=O)(=O)N3CCCN(C(=O)CN)C[C@@H]3C)c12 | 85.8% | 89.9% | 51% | 101% | 35.1% | 36.2% | inactive | inactive | 8.33 µM (active) | 14.8 µM (active) | 2.64 µM (active) | 1.18 µM (active) | 
13 | O=C(CN1C(=O)C2(CCCC2)NC[C@H]1c1cc(F)cc(F)c1)Nc1ccc2c(c1)C[C@@]1(C2)C(=O)Nc2ncccc21 | 26% |  | 26.1% | 40.3% | 124% | 107% | inactive | inactive | inactive | inactive | inactive | inactive | inactive
14 | O=C(Nc1nnc(-c2ccco2)o1)c1cc(-c2ccccc2)nc2ccccc12 | 51.6% | 94.4% | 42.6% | 18.7% | 42.4% | 17.3% | inactive | inactive | 16.6 µM (active) | 16.6 µM (active) | 23.5 µM (active) | 13.2 µM (active) | 
15 | Nc1cccc2c1C(=O)N(C1CCC(=O)NC1=O)C2=O (centres undefined) | 97.4% | 95.1% |  | 49.9% | 52.1% | 88.7% | inactive | inactive | inactive | inactive | inactive | 0.0042 µM (active) | inactive
